Structures are written as SMILES. This is part of a sample that, as a whole, favours compounds with a hit. Of some 79,000 tested, about 15% had one in any assay. A number with no mark means an inactive call. The source made the active and inactive calls. No stated cut-off is given here; in the data, active means growth inhibition above about 70%; inactive means the rest.

Test [1] can be described thus: NCI Yeast Anticancer Drug Screen. Data for the rad50 strain (AID 155).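 Further: 0% = growth of vehicle-only cultures of the same strain.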 Conditions: S. cerevisiae rad50 strain growth inhibition, hits give high values. The essentials:
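Relative growth inhibition (compound vs vehicle) was measured in yeast with a defined repair-gene alteration.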

Test [2] in a line: NCI Yeast Anticancer Drug Screen. Data for the mec2-1 strain (AID 157). As to conditions: S. cerevisiae mec2-1 strain, hits give high values. Summed up: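 Each compound was tested on mec2-1 yeast, a strain altered in DNA damage repair or cell cycle control. Growth inhibition is reported relative to vehicle.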
The nature of test [3]: NCI Yeast Anticancer Drug Screen. Data for the sgs1 mgt1 strain (AID 161).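 Further: 0% = growth of cultures given vehicle only.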 Conditions: S. cerevisiae sgs1 mgt1 strain, hits give high values. The essentials: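 Genetically altered yeast, compound exposure, growth inhibition relative to vehicle.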
Test [4] in a line: NCI Yeast Anticancer Drug Screen. Data for the cln2 rad14 strain (AID 165).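 Further: 0% = growth equal to vehicle treated cultures.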 Conditions: S. cerevisiae cln2 rad14 strain, hits give high values. Summed up:
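Test compounds were added to cln2 rad14 yeast cultures; inhibition of growth was then determined by comparison with vehicle treatment.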

Test [5] can be described thus: NCI Yeast Anticancer Drug Screen. Data for the bub3 strain (AID 167). As to conditions: S. cerevisiae bub3 mutant strain, hits give high values. Summed up: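 Screening used yeast with an engineered genetic alteration affecting cell cycle control. Compound-exposed cultures were compared with vehicle cultures, and reduced growth was taken as inhibition.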
Test [6] is described as follows: NCI Yeast Anticancer Drug Screen. Data for the mlh1 rad18 strain (AID 175). As to conditions: S. cerevisiae mlh1 rad18 strain growth inhibition, hits give high values. The essentials: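 Inhibition values reflect reduced growth of mutant yeast versus vehicle-treated controls following compound exposure; the mutations affect DNA damage repair.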
The mark [7] stands for this setting: at 5.0 µM (retest, dose inferred, filed as 0.5).
The mark [8] stands for this setting: at 50.0 µM (retest, dose inferred, filed as 5.0).

Consider `CC(C)(Cl)C(Cl)CC/C(CBr)=C(\Cl)CCl` (stereo not given), for which the growth inhibition in test [1] (setting [7]) was 28%; in test [1] (setting [8]), 98% (active); in test [1] (at 50.0 µM) it was 86.7% (active); in test [2] (setting [7]), 19%; in test [2] (setting [8]) it was 98% (active); in test [2] (at 50.0 µM), 89.9% (active). In addition, the growth inhibition in test [3] (setting [7]) was 14%; in test [3] (setting [8]) it was 100% (active); in test [3] (at 50.0 µM), 91.5% (active); in test [4] (setting [7]), 26%; in test [4] (setting [8]), 98% (active); in test [4] (at 50.0 µM), 88.2% (active). The growth inhibition is 27% in test [5] (setting [7]); 100% (active) in test [5] (setting [8]); 88.2% (active) in test [5] (at 50.0 µM); 21% in test [6] (setting [7]); 98% (active) in test [6] (setting [8]); 1.35% in test [6] (at 50.0 µM).
Regarding `O=C(O)C1(Cc2ccc3c(c2)CCC3)Cc2cc3c(cc2C1)CCC3`, the growth inhibition was 2% in test [1] (setting [7]); 2% in test [1] (setting [8]); 82.8% (active) in test [1] (at 50.0 µM); -7% in test [2] (setting [7]); -7% in test [2] (setting [8]); 86.1% (active) in test [2] (at 50.0 µM). The growth inhibition in test [3] (setting [7]) was -1%; in test [3] (setting [8]), -1%; in test [3] (at 50.0 µM) it was 77.8% (active); in test [4] (setting [7]) it was -1%; in test [4] (setting [8]), -1%; in test [4] (at 50.0 µM), 82% (active). The growth inhibition is -11% in test [5] (setting [7]); -11% in test [5] (setting [8]); 82.2% (active) in test [5] (at 50.0 µM); 14% in test [6] (setting [7]); 14% in test [6] (setting [8]); 80.1% (active) in test [6] (at 50.0 µM).
Consider `CCCCc1c2c(nc3c1CCCC3O)/C(=C/c1ccccc1)CCC2` (stereo not given), for which the growth inhibition in test [1] (setting [7]) is 0%; in test [1] (setting [8]), 42%; in test [1] (at 50.0 µM), 50.8%; in test [2] (setting [7]), 0%; in test [2] (setting [8]), 47%; in test [2] (at 50.0 µM), 53.9%. The growth inhibition in test [3] (setting [7]) was -2%; in test [3] (setting [8]), 67%; in test [3] (at 50.0 µM), 49.9%; in test [4] (setting [7]), -3%; in test [4] (setting [8]), 30%; in test [4] (at 50.0 µM), 59.9%. Besides, the growth inhibition in test [5] (setting [7]) is 3%; in test [5] (setting [8]), 89% (active); in test [5] (at 50.0 µM), 83.7% (active); in test [6] (setting [7]), 1%; in test [6] (setting [8]), 71% (active); in test [6] (at 50.0 µM), 80.3% (active).
As for `COc1ccc(OC)c2c1C=C[C@H](C1(C)SCCS1)C2C(C)=O` (stereo not given in full), the growth inhibition in test [1] (setting [7]) was 6%; in test [1] (setting [8]), 82% (active); in test [1] (at 50.0 µM), 74% (active); in test [2] (setting [7]) it was -4%; in test [2] (setting [8]) it was 88% (active); in test [2] (at 50.0 µM) it was 82% (active). The growth inhibition was 6% in test [3] (setting [7]); 77% (active) in test [3] (setting [8]); 80.7% (active) in test [3] (at 50.0 µM); 7% in test [4] (setting [7]); 83% (active) in test [4] (setting [8]); 72.3% (active) in test [4] (at 50.0 µM). Further, the growth inhibition is -2% in test [5] (setting [7]); 90% (active) in test [5] (setting [8]); 76.5% (active) in test [5] (at 50.0 µM); -13% in test [6] (setting [7]); 92% (active) in test [6] (setting [8]); 77% (active) in test [6] (at 50.0 µM).
As for `O=C(c1ccccc1)C1C(c2ccccc2)OP(c2ccccc2)(c2ccccc2)(c2ccccc2)C1c1ccccc1` (stereo not given), the growth inhibition in test [1] (setting [7]) was 83% (active); in test [1] (setting [8]), 99% (active); in test [1] (at 50.0 µM), 99.7% (active); in test [2] (setting [7]), 96% (active); in test [2] (setting [8]), 99% (active); in test [2] (at 50.0 µM), 99.8% (active). Further, the growth inhibition was 83% (active) in test [3] (setting [7]); 100% (active) in test [3] (setting [8]); 99.8% (active) in test [3] (at 50.0 µM); 56% in test [4] (setting [7]); 99% (active) in test [4] (setting [8]); 99.5% (active) in test [4] (at 50.0 µM). The growth inhibition in test [5] (setting [7]) was 80% (active); in test [5] (setting [8]), 99% (active); in test [5] (at 50.0 µM), 99.6% (active); in test [6] (setting [7]), 84% (active); in test [6] (setting [8]), 99% (active); in test [6] (at 50.0 µM), 99.8% (active).
As to `CN(C)CCOc1cc2c(c3ccccc13)-c1ccccc1C2=O`, the growth inhibition in test [1] (setting [7]) was 93% (active); in test [1] (setting [8]), 99% (active); in test [1] (at 50.0 µM), 99.7% (active); in test [2] (setting [7]), 14%; in test [2] (setting [8]) it was 99% (active); in test [2] (at 50.0 µM), 99.3% (active). For the same molecule, the growth inhibition is 20% in test [3] (setting [7]); 100% (active) in test [3] (setting [8]); 99.4% (active) in test [3] (at 50.0 µM); 12% in test [4] (setting [7]); 96% (active) in test [4] (setting [8]); 99% (active) in test [4] (at 50.0 µM). Also, the growth inhibition in test [5] (setting [7]) is 6%; in test [5] (setting [8]) it was 99% (active); in test [5] (at 50.0 µM), 99.6% (active); in test [6] (setting [7]), 21%; in test [6] (setting [8]), 100% (active); in test [6] (at 50.0 µM), 99.1% (active).
On to `CC(CN(C)C)C(=O)/C=C/c1ccc(C(C)C)cc1` (stereo not given), for which the growth inhibition in test [1] (setting [7]) was 3%; in test [1] (setting [8]), 89% (active); in test [1] (at 50.0 µM) it was 93.2% (active); in test [2] (setting [7]), 6%; in test [2] (setting [8]), 75% (active); in test [2] (at 50.0 µM), 37.3%. Moreover, the growth inhibition in test [3] (setting [7]) was 9%; in test [3] (setting [8]) it was 93% (active); in test [3] (at 50.0 µM) it was 97.2% (active); in test [4] (setting [7]) it was 11%; in test [4] (setting [8]) it was 26%; in test [4] (at 50.0 µM) it was 25.8%. In addition, the growth inhibition in test [5] (setting [7]) was 0%; in test [5] (setting [8]), 81% (active); in test [5] (at 50.0 µM), 69%; in test [6] (setting [7]) it was -1%; in test [6] (setting [8]) it was 94% (active); in test [6] (at 50.0 µM) it was 91.4% (active).
Take `OC(CN1CCC(c2ccccc2)CC1)c1ccc(Br)cc1` (stereo not given): the growth inhibition in test [1] (setting [7]) is 57%; in test [1] (setting [8]) it was 74% (active); in test [1] (at 50.0 µM), 87.7% (active); in test [2] (setting [7]), 32%; in test [2] (setting [8]) it was 53%; in test [2] (at 50.0 µM) it was 61.2%. Also, the growth inhibition was 66% in test [3] (setting [7]); 64% in test [3] (setting [8]); 83.2% (active) in test [3] (at 50.0 µM); 64% in test [4] (setting [7]); 77% (active) in test [4] (setting [8]); 76.8% (active) in test [4] (at 50.0 µM). The growth inhibition in test [5] (setting [7]) was 58%; in test [5] (setting [8]), 93% (active); in test [5] (at 50.0 µM), 82.7% (active); in test [6] (setting [7]), 80% (active); in test [6] (setting [8]) it was 91% (active); in test [6] (at 50.0 µM), 80.5% (active).
Consider `O=C1CCCC/C1=C/c1ccc(Cl)cc1`, for which the growth inhibition in test [1] (setting [7]) is -151%; in test [1] (setting [8]) it was 35%; in test [1] (at 50.0 µM), 87.3% (active); in test [2] (setting [7]) it was -49%; in test [2] (setting [8]), -13%; in test [2] (at 50.0 µM), 81.2% (active). Besides, the growth inhibition was -64% in test [3] (setting [7]); 35% in test [3] (setting [8]); 82% (active) in test [3] (at 50.0 µM); -57% in test [4] (setting [7]); -37% in test [4] (setting [8]); 33% in test [4] (at 50.0 µM). In addition, the growth inhibition in test [5] (setting [7]) is -64%; in test [5] (setting [8]), 27%; in test [5] (at 50.0 µM) it was 73.7% (active); in test [6] (setting [7]), -229%; in test [6] (setting [8]), 36%; in test [6] (at 50.0 µM), 90.8% (active).
Turning to `COc1cc(CNC(=O)CCCCCCCCCCSC#N)ccc1O`, the growth inhibition is 6% in test [1] (setting [7]); 59% in test [1] (setting [8]); 82.1% (active) in test [1] (at 50.0 µM); 5% in test [2] (setting [7]); 43% in test [2] (setting [8]); 85.2% (active) in test [2] (at 50.0 µM). Further, the growth inhibition was 7% in test [3] (setting [7]); 77% (active) in test [3] (setting [8]); 83.6% (active) in test [3] (at 50.0 µM); 1% in test [4] (setting [7]); 76% (active) in test [4] (setting [8]); 81% (active) in test [4] (at 50.0 µM). In addition, the growth inhibition in test [5] (setting [7]) is 0%; in test [5] (setting [8]), 82% (active); in test [5] (at 50.0 µM), 86.7% (active); in test [6] (setting [7]), 20%; in test [6] (setting [8]), 73% (active); in test [6] (at 50.0 µM), 81.2% (active).
